Source: PubChem (National Center for Advancing Translational Sciences (NCATS))
IL-1B inflam inh: inflammasome signaling inhibition, IL-1 beta readout | THP-1 LPS/ATP IL-1B secretion, AlphaLISA, 16 h; active compounds read low | activity change, % at 57.5 µM | actives 4.7% (n = 360,000); in the data active = activity change below about -50%; inconclusive = mostly about -30% to -49%; also: % is scaled to controls: 0 for no effect and ±100 for the full control effect
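THP-1 cells pretreated 1 hr with compounds (up to 57.5 uM final), then stimulated with LPS (250 ng/mL final) plus ATP (1.25 mM final); secreted IL-1B measured by AlphaLISA after 16 hr, decreased signal indicating inhibition.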
TDP1 cell CPT: DT40-hTDP1 cell growth loss with CPT. Potency, µM (top dose mostly 46.2 µM), for the others: at the highest dose activity change, negative = growth inhibition, actives largely listed as inhibitors. chicken DT40 Tdp1-/-;hTDP1 cells + 20 nM CPT, ATP luminescence, 48 h. actives 12% (n = 420,000). AID 686979; also: potency is read from the fitted curve at half-maximal effect; % is scaled to controls: 0 for no effect and ±100 for the full control effect; nearly all actives have a fitted effect of over 55% in size
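Chicken DT40 Tdp1-/- cells complemented with human TDP1, 400 cells/well, exposed to compounds plus 20 nM camptothecin for at least 48 h at 37 C; viability read as ATP content by CellTiter-Glo luminescence.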
ClpP mod: qHTS Assay for Activators of ClpP. purified B. subtilis ClpP, FRET peptide cleavage, 20 min. Potency, µM (highest dose often 57.5 µM), inactives show at the highest dose activity change, negative = active. AID 651965, 2013. actives 1.9% (n = 340,000); active = well fitted falling curve with a large enough effect; inconclusive = small, poorly fitted or top-dose-only effect; inactive = no such curve, though single readings can be large or run the other way; also: potency is read from the fitted curve at half-maximal effect; the source files actives as falling curves though it sought activators and does not explain the sign; nearly all actives have a fitted effect of over 65% in size
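Purified B. subtilis ClpP, 10 microg/mL final in Tris/HCl pH8 with KCl, BSA, glycerol and Tween-20, cleaved an Abz/nitrotyrosine-quenched decapeptide. Fluorescence (ex 320, em 430) was read at 0 and 20 min at room temperature. Delta was normalized to 5.8 microM ADEP and DMSO/no-enzyme controls.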
DRD3 antagonist: D3 dopamine receptor (human) antagonism; max response, negative = inhibition, %; AID 652054; D3R cells, DiscoveRx beta-arrestin luminescence, antagonist mode; active compounds read low; P35462; actives 2.5% (n = 360,000); in the data active = max response below about -50%; inconclusive = no clear call, values can overlap the other calls; also: % is scaled to controls: 0 for no effect and ±100 for the full control effect
Target sequence (P35462 whole entry, looked up): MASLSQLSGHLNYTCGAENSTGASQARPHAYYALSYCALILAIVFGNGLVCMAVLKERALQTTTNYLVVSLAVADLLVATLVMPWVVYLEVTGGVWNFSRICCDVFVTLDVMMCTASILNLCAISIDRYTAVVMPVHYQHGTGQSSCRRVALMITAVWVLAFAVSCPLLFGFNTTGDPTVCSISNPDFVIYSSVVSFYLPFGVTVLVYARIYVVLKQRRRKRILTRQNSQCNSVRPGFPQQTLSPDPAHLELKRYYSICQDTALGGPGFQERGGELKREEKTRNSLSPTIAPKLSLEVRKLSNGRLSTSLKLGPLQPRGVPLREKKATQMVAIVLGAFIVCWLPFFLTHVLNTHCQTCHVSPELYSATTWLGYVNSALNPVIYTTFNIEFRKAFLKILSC
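Cells expressing the human receptor were seeded at 1500 cells/well, incubated overnight at 37 degrees C in 5% CO2, then exposed to library compounds with dopamine controls for 90 minutes at 37 degrees C before luminescent detection.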
DT40 TDP1 no CPT: qHTS for Inhibitors of human tyrosyl-DNA phosphodiesterase 1 (TDP1): qHTS in cells in absence of CPT; DT40 Tdp1-/- hTDP1 cells, no CPT, ATP luminescence, 48 h; Potency, µM (doses to about 46.2 µM), inactives show top-dose activity change, negative = growth inhibition, hits mostly inhibitors; actives 15% (n = 420,000); also: potency is read from the fitted curve at half-maximal effect; % is scaled to controls: 0 for no effect and ±100 for the full control effect; nearly all actives have a fitted effect of over 55% in size
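Growth kinetics read by CellTiter-Glo luminescence after ≥48 hr at 37 °C. Cells: DT40 Tdp1-/- stably carrying human TDP1, 400 per well, compound exposure in the absence of CPT (DMSO vehicle).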
D3 ag: D3 dopamine receptor (human) agonism. max activation, %. D3R DiscoveRx beta-arrestin cells, luminescence, 90 min. P35462. actives 0.58% (n = 410,000); in the data active = max activation above about 30%; also: 0% is about no effect
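Agonist-mode cell screen: cells plated at 1500/well and incubated overnight at 37 °C, then exposed to library compounds for 90 min at 37 °C. Detection reagent was added for 30–60 min at room temperature, and luminescence was read.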
An asterisk follows results filed as active; ? = inconclusive; nt = no result shown. Most compounds without a hit are left out; they make up all but 21% or so of the library. Unless noted, calls follow the shape of the dose curve; as a rule, active = well fitted inhibition curve with a large enough effect; inconclusive = small, poorly fitted or top-dose-only effect; inactive = flat fitted curve, though single readings scatter.

SMILES | IL-1B inflam inh | TDP1 cell CPT | ClpP mod | DRD3 antagonist | DT40 TDP1 no CPT | D3 ag
CC(C)(C)[C@H]1CCC(=O)N(CCSc2ccc(Br)cc2)CC1 | nt | ? | 1% | nt | 22µM* | nt
NC(=O)c1cccc(-c2ccnc3c2CC(C(=O)NCCc2ccccc2)O3)c1 (centres undefined) | 1 | 15µM* | -7% | 2 | 23µM* | -1
O=c1cnc2cnc(N3CCOCC3)nc2n1CCc1ccccc1 | nt | 8% | nt | nt | 3% | nt
CCCCNC(=S)N(C)/N=C/c1c(F)c(F)c(F)c(F)c1F | -104* | -1% | 3% | 3 | ? | 2
Cc1ccc2c(c1)N(S(=O)(=O)c1cc(-c3onc(C)c3C)ccc1C)CCO2 | ? | 23µM* | -3% | 24 | 9.2µM* | 2
Cc1sc(NC(=O)C2CSC3(C)CCC(=O)N23)nc1-c1ccc(F)cc1 (centres undefined) | 0 | 15µM* | -1% | -22 | 18µM* | 1
CCOC(=O)CNc1ncnc2nc[nH]c12 | 16 | -5% | 0% | -7 | -5% | 4
CC(=O)c1cn(CCC(C)C)c(=O)[nH]c1=O | -4 | -12% | 2% | -12 | 28% | -9
CCCNC(=O)c1ccc(CN2CCc3ccccc3C2)cc1 | 2 | -10% | -2% | -15 | -24% | -30
CCOc1ccc(CCNC(=O)c2ccc3c(c2)N(Cc2ccccc2)C(=O)c2ccccc2S3=O)cc1OCC (centres undefined) | nt | 16µM* | -2% | nt | 5.8µM* | 10
COc1ccc(C(=O)N/N=C/c2ccc(OC)c(COc3ccccc3)c2)cc1 | ? | ? | ? | 28 | ? | -3
Cc1c(NC(=O)/C(C#N)=C\c2cccs2)c(=O)n(-c2ccccc2)n1C | 7 | -16% | 0% | 0 | -20% | 7
Cc1ccc(O)c(NC(=O)c2ccc3c(c2)C(=O)N(Cc2cccnc2)C3=O)c1 | -6 | -17% | ? | 14 | -19% | 3
Cn1cc(CN2CCN(c3ccc(Cl)cn3)CC2)c(-c2ccccc2F)n1 | ? | ? | -8% | -10 | ? | -10
COc1cccc(N2CCN(CC(=O)Nc3nnc(-c4ccccc4)s3)CC2)c1 | -12 | 23µM* | -3% | 12 | 21µM* | 1
COc1ccc(S(=O)(=O)N(CC(=O)Nc2cccnc2)c2ccc(Cl)cc2)cc1 | nt | 3% | -1% | nt | -25% | -4
CC1=CC(=C2C(=O)c3ccccc3C2=O)C=C(C)N1C | -25 | 14% | -1% | -7 | ? | 3
NC(Cc1ccc(C(F)(F)F)cc1)c1csc(NC(=O)Nc2ccccc2Cc2ccccc2)n1 (centres undefined) | -61* | ? | 0% | 21 | 23µM* | 5
C[C@H]1CN([C@@H](C)CO)S(=O)(=O)c2ccc(C3=CCCC3)cc2O[C@@H]1CN(C)C(=O)C1CCCCC1 | -51* | -94% | -5% | -17 | -111% | -5
CC(=O)c1ccc(N=C2C(=O)Nc3ccccc32)cc1 | -8 | ? | nt | -22 | 13µM* | -9
COc1ccccc1-c1csc(C(C)(O)c2cccc(F)c2)n1 (centres undefined) | 27 | 13µM* | -1% | 0 | 16µM* | -11
CC1(C(=O)Nc2ccc3c(c2)OCO3)CCN1C(=O)Cc1cccs1 (centres undefined) | -7 | ? | -2% | -102* | ? | -28
COc1ccc(-c2cn3nc(N4CCC(C(=O)Nc5cccc(Cl)c5)CC4)sc3n2)cc1 | nt | -28% | -4% | nt | ? | -15
